The whole screen tested about 5,500 compounds, of which about 2,000 (36%) were called active. Another 18% or so got no clear call; they are omitted. Cut-off read from the data, not from the text of the source: active = normalized growth mostly below about 0.91 (no sharp cut-off); inconclusive = no clear call, values can overlap the other calls; inactive = mostly above about 0.92. The list shows a part of the results.
Experiment: chemical genetic growth profiling, strain panel (AID 1159580);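 note: tested at 20 µM; growth read once vehicle control cultures reached saturation at 30 °C; 1 = growth at the plate median or of vehicle wells; lower values mean less growth of the strain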
Conditions: growth OD

Measured: normalized growth

Cc1cccc(C)c1NC(=O)C1CCCCN1C (configuration not stated)
inactive: S. cerevisiae deletion strains, locus YJR075W, strain HOC1, stronger effect = lower value 1 | S. cerevisiae deletion strains, locus YKL009W, strain mrt4, stronger effect = lower value 1.04 | S. cerevisiae deletion strains, locus YKL068W, stronger effect = lower value 0.999 | S. cerevisiae deletion strains, locus YKL085W, strain MDH1 (second series), stronger effect = lower value 1 | S. cerevisiae deletion strains, locus YKL085W, strain MDH1, stronger effect = lower value 1 | S. cerevisiae deletion strains, locus YKL160W, strain elf1, stronger effect = lower value 0.994 | S. cerevisiae deletion strains, locus YKL190W, strain CNB1, stronger effect = lower value 0.982 | S. cerevisiae deletion strains, locus YKR001C, strain vps1, stronger effect = lower value 1.01 | S. cerevisiae deletion strains, locus YKR026C, strain gcn3, stronger effect = lower value 0.979 | S. cerevisiae deletion strains, locus YKR091W, strain srl3, stronger effect = lower value 0.994 | S. cerevisiae deletion strains, locus YLL001W, strain dnm1, stronger effect = lower value 0.99 | S. cerevisiae deletion strains, locus YLL026W, stronger effect = lower value 0.991 | S. cerevisiae deletion strains, locus YLL041C, strain sdh2, stronger effect = lower value 1 | S. cerevisiae deletion strains, locus YLR027C, strain aat2, stronger effect = lower value 0.992 | S. cerevisiae deletion strains, locus YLR039C, strain RIC1, stronger effect = lower value 1.01 | S. cerevisiae deletion strains, locus YLR058C, strain SHM2, stronger effect = lower value 1 | S. cerevisiae deletion strains, locus YLR102C, strain apc9, stronger effect = lower value 1.02 | S. cerevisiae deletion strains, locus YLR113W, strain HOG1, stronger effect = lower value 1.01 | S. cerevisiae deletion strains, locus YLR221C, strain rsa3, stronger effect = lower value 0.996 | S. cerevisiae deletion strains, locus YLR258W, strain gsy2, stronger effect = lower value 0.991 | S. cerevisiae deletion strains, locus YLR262C, strain YPT6 (second series), stronger effect = lower value 0.986 | S. cerevisiae deletion strains, locus YLR262C, strain YPT6, stronger effect = lower value 0.996 | S. cerevisiae deletion strains, locus YLR268W, strain sec22, stronger effect = lower value 1.02 | S. cerevisiae deletion strains, locus YLR320W, strain mms22, stronger effect = lower value 0.976 | S. cerevisiae deletion strains, locus YLR330W, strain CHS5, stronger effect = lower value 1.01 | S. cerevisiae deletion strains, locus YLR342W, strain FKS1 (second series), stronger effect = lower value 1.03 | S. cerevisiae deletion strains, locus YLR342W, strain FKS1, stronger effect = lower value 0.992 | S. cerevisiae deletion strains, locus YLR357W, strain rsc2, stronger effect = lower value 0.972 | S. cerevisiae deletion strains, locus YLR370C, strain arc18, stronger effect = lower value 0.978 | S. cerevisiae deletion strains, locus YLR371W, strain rom2, stronger effect = lower value 1.02 | S. cerevisiae deletion strains, locus YLR384C, strain iki3, stronger effect = lower value 0.985 | S. cerevisiae deletion strains, locus YLR418C, strain cdc73, stronger effect = lower value 1.03 | S. cerevisiae deletion strains, locus YML016C, strain PPZ1, stronger effect = lower value 1 | S. cerevisiae deletion strains, locus YML032C, strain rad52, stronger effect = lower value 0.998 | S. cerevisiae deletion strains, locus YML120C, strain ndi1, stronger effect = lower value 0.987 | S. cerevisiae deletion strains, locus YML124C, strain tub3, stronger effect = lower value 1.02 | S. cerevisiae deletion strains, locus YMR058W, strain fet3, stronger effect = lower value 0.988 | S. cerevisiae deletion strains, locus YMR078C, strain ctf18, stronger effect = lower value 1.01 | S. cerevisiae deletion strains, locus YMR125W, strain sto1, stronger effect = lower value 0.98 | S. cerevisiae deletion strains, locus YMR129W, stronger effect = lower value 0.995 | S. cerevisiae deletion strains, locus YMR205C, strain PFK2, stronger effect = lower value 0.976 | S. cerevisiae deletion strains, locus YMR223W, strain ubp8, stronger effect = lower value 0.998 | S. cerevisiae deletion strains, locus YMR231W, strain pep5, stronger effect = lower value 0.985 | S. cerevisiae deletion strains, locus YMR263W, strain SAP30, stronger effect = lower value 0.997 | S. cerevisiae deletion strains, locus YMR307W, strain GAS1, stronger effect = lower value 0.985 | S. cerevisiae deletion strains, locus YNL067W, strain RPL9B, stronger effect = lower value 0.996 | S. cerevisiae deletion strains, locus YNL071W, strain lat1, stronger effect = lower value 0.989 | S. cerevisiae deletion strains, locus YNL128W, strain TEP1, stronger effect = lower value 1.01 | S. cerevisiae deletion strains, locus YNL153C, strain GIM3, stronger effect = lower value 1.01 | S. cerevisiae deletion strains, locus YNL183C, strain NPR1, stronger effect = lower value 0.963 | S. cerevisiae deletion strains, locus YNL209W, strain ssb2, stronger effect = lower value 0.987 | S. cerevisiae deletion strains, locus YNL233W, strain BNI4, stronger effect = lower value 1.01 | S. cerevisiae deletion strains, locus YNL248C, strain rpa49, stronger effect = lower value 0.976 | S. cerevisiae deletion strains, locus YNL250W, strain rad50, stronger effect = lower value 0.999 | S. cerevisiae deletion strains, locus YNL271C, strain bni1, stronger effect = lower value 1.01 | S. cerevisiae deletion strains, locus YNL298W, strain CLA4, stronger effect = lower value 1.01 | S. cerevisiae deletion strains, locus YNL307C, strain MCK1, stronger effect = lower value 1.02 | S. cerevisiae deletion strains, locus YNL322C, strain KRE1 (second series), stronger effect = lower value 0.966 | S. cerevisiae deletion strains, locus YNL322C, strain KRE1, stronger effect = lower value 1.01 | S. cerevisiae deletion strains, locus YNR049C, strain mso1, stronger effect = lower value 0.99 | S. cerevisiae deletion strains, locus YNR052C, strain pop2, stronger effect = lower value 1 | S. cerevisiae deletion strains, locus YOL006C, strain TOP1, stronger effect = lower value 1.02 | S. cerevisiae deletion strains, locus YOL012C, strain htz1 0.844 | S. cerevisiae deletion strains, locus YOL147C, strain pex11, stronger effect = lower value 1.01 | S. cerevisiae deletion strains, locus YOR001W, strain rrp6, stronger effect = lower value 0.974 | S. cerevisiae deletion strains, locus YOR061W, strain CKA2, stronger effect = lower value 1 | S. cerevisiae deletion strains, locus YOR069W, strain VPS5, stronger effect = lower value 0.999 | S. cerevisiae deletion strains, locus YOR070C, strain gyp1, stronger effect = lower value 0.991 | S. cerevisiae deletion strains, locus YOR080W, strain dia2, stronger effect = lower value 0.981 | S. cerevisiae deletion strains, locus YOR083W, strain WHI5, stronger effect = lower value 0.989 | S. cerevisiae deletion strains, locus YOR106W, strain vam3, stronger effect = lower value 1.01 | S. cerevisiae deletion strains, locus YOR136W, strain idh2, stronger effect = lower value 1.02 | S. cerevisiae deletion strains, locus YOR144C, strain elg1, stronger effect = lower value 1.01 | S. cerevisiae deletion strains, locus YOR184W, strain ser1, stronger effect = lower value 1.02 | S. cerevisiae deletion strains, locus YOR231W, strain MKK1, stronger effect = lower value 1.03 | S. cerevisiae deletion strains, locus YOR265W, strain rbl2, stronger effect = lower value 1 | S. cerevisiae deletion strains, locus YOR270C, strain vph1, stronger effect = lower value 0.981 | S. cerevisiae deletion strains, locus YOR290C, strain snf2, stronger effect = lower value 0.999 | S. cerevisiae deletion strains, locus YOR316C, strain cot1, stronger effect = lower value 1.01 | S. cerevisiae deletion strains, locus YPL051W, strain arl3, stronger effect = lower value 0.993 | S. cerevisiae deletion strains, locus YPL055C, strain LGE1, stronger effect = lower value 0.992 | S. cerevisiae deletion strains, locus YPL078C, strain atp4, stronger effect = lower value 0.997 | S. cerevisiae deletion strains, locus YPL106C, strain sse1, stronger effect = lower value 0.98 | S. cerevisiae deletion strains, locus YPL240C, strain hsp82, stronger effect = lower value 1 | S. cerevisiae deletion strains, locus YPL241C, strain CIN2, stronger effect = lower value 0.999 | S. cerevisiae deletion strains, locus YPL256C, strain CLN2, stronger effect = lower value 1.01 | S. cerevisiae deletion strains, locus YPR119W, strain clb2, stronger effect = lower value 1.02 | S. cerevisiae deletion strains, locus YPR141C, strain kar3, stronger effect = lower value 1.01 | S. cerevisiae deletion strains, locus YPR163C, strain tif3, stronger effect = lower value 1.02 | S. cerevisiae deletion strains, locus YPR167C, strain met16, stronger effect = lower value 1.01 | S. cerevisiae deletion strains, strain wtn01, stronger effect = lower value 1.01 | S. cerevisiae strains, strain wild type, stronger effect = lower value 0.992

From PubChem BioAssay AID1159580 (chemical genetic matrix, 2015)
